Test results published in the supplement of paper PMC12808144.
A number with no mark means an inactive call.

Tests used:
Mel-DCC-11 = assay: cell viability relative to DMSO control (fraction of DMSO control); higher = less cytotoxic, active = 0.5 or less; conditions: 1 µM; 120 h
Procedure, shortened: (§1)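 For 120 h, duplicate wells of 384-well plates held 1 µM of each of 315 approved anti-cancer drugs (TargetMol), spotted acoustically before cells were added in 40 µl per well. Immortalized NHEM-hTERT melanocytes were seeded at 2500/well, and patient-derived Mel-DCC-11 plus its resistant subline Mel-DCC-11-R at 1500/well. The subline was run both without and with 8 µM of its selecting drug, and ATPlite 1step luminescence was read. Viability was normalised to vehicle-treated wells and averaged over the two replicates.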

NHEM-hTERT = assay: as above; conditions: 1 µM; 120 h
Procedure, shortened: as §1

Mel-DCC-11-R = assay: cell viability relative to DMSO control (fraction of DMSO control); higher = less cytotoxic, active = 0.8 or less; conditions: 1 µM, 120 h
Procedure, shortened: as §1

Compound	cell viability (Mel-DCC-11)	cell viability (NHEM-hTERT)	cell viability (Mel-DCC-11-R; vemurafenib co-treatment 0 µM)	cell viability (Mel-DCC-11-R; vemurafenib co-treatment 8 µM)
CC/C(=C(\c1ccc(O)cc1)c1ccc(OCCNC)cc1)c1ccccc1 [(E/Z)-Endoxifen]	1.05	0.88	1.15	1.14
CCNC(=O)[C@@H]1CCCN1C(=O)[C@H](CCCN=C(N)N)NC(=O)[C@H](CC(C)C)NC(=O)[C@@H](CC(C)C)NC(=O)[C@H](Cc1ccc(O)cc1)NC(=O)[C@H](CO)NC(=O)[C@H](Cc1c[nH]c2ccccc12)NC(=O)[C@H](Cc1cnc[nH]1)NC(=O)[C@@H]1CCC(=O)N1 [Leuprorelin Acetate]	0.683	0.879	0.854	0.919
COc1ccc2cc3[n+](cc2c1OC)CCc1cc2c(cc1-3)OCO2 [Berberine]	1.36	1.1	1.05	0.918
CN(C)C/C=C/C(=O)Nc1cc2c(Nc3ccc(F)c(Cl)c3)ncnc2cc1O[C@H]1CCOC1.O=C(O)/C=C\C(=O)O.O=C(O)/C=C\C(=O)O [Afatinib Dimaleate]	0.711	1.13	1.03	0.766 (active)
Cn1nnc(-c2ccc(-c3ccc(N4C[C@H](CO)OC4=O)cc3F)cn2)n1 [Torezolid]	2	0.958	0.848	0.663 (active)
CN(C)C(=O)c1cc2cnc(Nc3ccc(N4CCNCC4)cn3)nc2n1C1CCCC1 [Ribociclib]	0.584	0.989	1.25	1.21
CC(=O)c1c(C)c2cnc(Nc3ccc(N4CCNCC4)cn3)nc2n(C2CCCC2)c1=O [Palbociclib]	0.763	0.993	1.76	1.15
C=C1CC[C@H](O)C/C1=C/C=C1\CCC[C@]2(C)[C@@H]([C@H](C)/C=C/[C@H](C)C(C)C)CC[C@@H]12 [Vitamin D2]	1.13	0.998	1	1.16
NC(=O)N1CCC(CC(=O)N2CCC([C@H]3c4ncc(Br)cc4CCc4cc(Cl)cc(Br)c43)CC2)CC1 [Lonafarnib]	0.726	0.9	0.926	0.889
O=C(/C=C\n1cnc(-c2cc(C(F)(F)F)cc(C(F)(F)F)c2)n1)NNc1cnccn1 [Selinexor]	0.445 (active)	0.73	1.59	0.678 (active)
CC[C@@H]1C(=O)N(C)c2cnc(Nc3ccc(C(=O)N[C@H]4CC[C@H](N5CCN(CC6CC6)CC5)CC4)cc3OC)nc2N1C(C)C [Volasertib]	0.752	0.872	1	0.664 (active)
C.CCN(CC)CCCC(C)Nc1ccnc2cc(Cl)ccc12.O=P(O)(O)O.O=P(O)(O)O (stereo unspecified) [Chloroquine diphosphate]	1.06	1.27	0.913	1.1
[Cl][Pt+2][Cl] [Cisplatin]	1.12	1.04	1.08	1.28
CC(C)C(=O)Nc1ccc([N+](=O)[O-])c(C(F)(F)F)c1 [Flutamide]	1.26	1.25	1.1	1.21
COc1cc([C@H]2Oc3cc([C@H]4Oc5cc(O)cc(O)c5C(=O)[C@@H]4O)ccc3O[C@@H]2CO)ccc1O [Silibinin]	0.939	0.948	0.799 (active)	0.914
COC(=O)c1ccc2c(c1)NC(=O)/C2=C(\Nc1ccc(N(C)C(=O)CN2CCN(C)CC2)cc1)c1ccccc1 [Nintedanib]	0.982	0.909	1.01	0.803
COC(=O)c1cc(OC)c2c(c1-c1c(CO)cc(OC)c3c1OCO3)OCO2 [Bicyclol]	1.13	1.12	0.998	1.1
CC(C)C[C@@H](NC(=O)[C@H](O)[C@@H](N)Cc1ccccc1)C(=O)O.Cl [Bestatin hydrochloride]	1.15	1.08	0.993	1.14
COc1ccc2[nH]cc(CCNC(C)=O)c2c1 [Melatonine]	0.874	0.936	0.786 (active)	0.839
CNC(=O)c1cc(Oc2ccc(NC(=O)Nc3ccc(Cl)c(C(F)(F)F)c3)c(F)c2)ccn1 [Regorafenib]	0.78	0.792	0.909	0.82

Compound	cell viability (Mel-DCC-11)	cell viability (NHEM-hTERT)	cell viability (Mel-DCC-11-R; vemurafenib co-treatment 0 µM)	cell viability (Mel-DCC-11-R; vemurafenib co-treatment 8 µM)
CN(CCOc1ccc(CC2SC(=O)NC2=O)cc1)c1ccccn1.O=C(O)/C=C\C(=O)O (stereo unspecified) [Rosiglitazone maleate]	1.17	1.06	0.97	1.12
CNC(=O)c1c(C)oc2cc(Oc3ncnc4cc(OC)c(OC)cc34)ccc12 [Fruquintinib]	1.34	0.982	1.09	1.05
CC1=C(/C=C/C(C)=C/C=C/C(C)=C/C(=O)O)C(C)(C)CCC1 [Tretinoin]	1.5	0.953	0.946	1.19
Cc1c(C(=O)Nc2ccc(N3C[C@@H](C)O[C@@H](C)C3)nc2)cccc1-c1ccc(OC(F)(F)F)cc1 [Sonidegib]	1.17	1.04	1.03	1.2
O=C(/C=C/c1ccc(O)cc1)c1ccc(O)cc1O [Isoliquiritigenin]	1.03	0.982	0.834	1.02
Nc1ccn([C@@H]2O[C@H](CO)[C@@H](O)C2(F)F)c(=O)n1 [Gemcitabine]	0.437 (active)	0.639	0.869	0.709 (active)
CCCC(=O)O[C@]1(C(=O)CO)CC[C@H]2[C@@H]3CCC4=CC(=O)CC[C@]4(C)[C@H]3[C@@H](O)C[C@@]21C [Hydrocortisone butyrate]	1.4	0.973	1.21	1.14
O=c1[nH]cc(F)c(=O)[nH]1 [Fluorouracil]	1.46	1.01	1.14	1.06
O=c1[nH]c(=O)n([C@H]2C[C@H](O)[C@@H](CO)O2)cc1C(F)(F)F [Trifluridine]	1.7	1.12	1.24	1.06
CC#CC(=O)N1CCC[C@H]1c1nc(-c2ccc(C(=O)Nc3ccccn3)cc2)c2c(N)nccn12 [Acalabrutinib]	1.12	1	1.04	1
CC[C@@H](CO)NCCN[C@@H](CC)CO.Cl.Cl [Ethambutol dihydrochloride]	0.966	1.2	0.965	1.08
CN(C)C(=N)N=C(N)N.Cl [Metformin hydrochloride]	1.03	1.07	0.843	1.08
CC(C)[C@H](NC(=O)[C@H](CC(=O)O)NC(=O)[C@H](CCCCN)NC(=O)[C@@H](N)CCCNC(=N)N)C(=O)N[C@@H](Cc1ccc(O)cc1)C(=O)O [Thymopentin]	1.13	1.01	1.21	1.04
COc1cc([C@@H]2c3cc4c(cc3[C@@H](O[C@@H]3O[C@@H]5CO[C@@H](c6cccs6)O[C@H]5[C@H](O)[C@H]3O)[C@H]3COC(=O)[C@H]23)OCO4)cc(OC)c1O [Teniposide]	1.16	0.746	1.39	0.638 (active)
Cc1cn(-c2cc(NC(=O)c3ccc(C)c(Nc4nccc(-c5cccnc5)n4)c3)cc(C(F)(F)F)c2)cn1 [Nilotinib]	1.13	0.969	1.15	1.06
CO[C@H]1C[C@@H]2CC[C@@H](C)[C@@](O)(O2)C(=O)C(=O)N2CCCC[C@H]2C(=O)O[C@H]([C@H](C)C[C@@H]2CC[C@@H](OCCO)[C@H](OC)C2)CC(=O)[C@H](C)/C=C(\C)[C@@H](O)[C@@H](OC)C(=O)[C@H](C)C[C@H](C)/C=C/C=C/C=C/1C [Everolimus]	1.35	0.964	1.57	0.834
COc1cc2nccc(Oc3ccc(NC(=O)NC4CC4)c(Cl)c3)c2cc1C(N)=O [Lenvatinib]	1.26	0.784	1.03	1.17
Cl.N=c1ccn2c(n1)O[C@H]1[C@H](O)[C@@H](CO)O[C@H]12 [Cyclocytidine hydrochloride]	0.737	0.845	0.873	0.599 (active)
CC(C)(C#N)c1cc(Cn2cncn2)cc(C(C)(C)C#N)c1 [Anastrozole]	0.836	1.02	1	1.01
